Assay results as given in PubChem BioAssay (NCI).
Several values for one entry are separate records, joined by “and”; a condition that tells them apart may be missing. Equal entries are not always repeated. The panel holds about 83,000 compounds, 20% with a hit somewhere; the sample as a whole holds those more often.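 Negative percent growth values reflect cell death: -40 means 40% of the cells present at the start died, and -100 means all died.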 Activity calls are given as the source filed them. How the source made its calls: active means growth percent below 10; inactive means the rest.

Key:
Test in all cases: NCI-60 one-dose screen, 48 h (100 = growth as untreated, 0 = no growth, -100 = all killed)
SN12C renal = settings: 10 µM
UO-31 renal = settings: 10 µM
TK-10 renal = test system: TK-10 renal
ACHN renal = settings: 10 µM
CAKI-1 renal = settings: 10 µM
A498 renal = settings: 10 µM
CCRF-CEM leukemia = settings: 10 µM
MOLT-4 leukemia = settings: 10 µM
EKVX NSCLC = settings: 10 µM

Compound	growth (SN12C renal)	growth (UO-31 renal)	growth (TK-10 renal; 10 µM unless noted)	growth (ACHN renal)	growth (CAKI-1 renal)	growth (A498 renal)	growth (CCRF-CEM leukemia)	growth (MOLT-4 leukemia)	growth (EKVX NSCLC)	growth (TK-10 renal; 10 µM)	growth (TK-10 renal; 100 µM)
CC(C)CCCC(=O)O	106% (inactive)	95.4% (inactive)	105% (inactive)	104% (inactive)	105% (inactive)	86.8% (inactive)	101% (inactive)	119% (inactive)	–	–	–
Oc1ccccc1O	83.8% (inactive)	–	80.8% (inactive)	92.4% (inactive)	93.9% (inactive)	87.9% (inactive)	27.1% (inactive)	74.4% (inactive)	109% (inactive)	–	–
COC(=O)c1ccccc1N(C)C	103% (inactive)	87.5% (inactive)	94.8% (inactive)	113% (inactive)	96.2% (inactive)	79.6% (inactive)	95.5% (inactive)	90.1% (inactive)	–	–	–
CC1Cc2ccccc2O1 (stereo unspecified)	106% (inactive)	90.6% (inactive)	129% (inactive)	101% (inactive)	102% (inactive)	–	112% (inactive)	105% (inactive)	122% (inactive)	–	–
COc1ncnc2c1cnn2C	98.2% (inactive)	–	108% (inactive)	98.1% (inactive)	105% (inactive)	99.7% (inactive)	97% (inactive)	89.9% (inactive)	100% (inactive)	–	–
CC1(C)Nc2cccc3c(N=Nc4ccc(N=Nc5ccccc5)c5ccccc45)ccc(c23)N1	94.6% (inactive)	54.2% (inactive)	–	77.7% (inactive)	88.1% (inactive)	–	107% (inactive)	115% (inactive)	78% (inactive)	–	–
Cc1ccc(C)n1-c1ccsc1C(=O)NNC(=O)C(Cl)Cl	98.6% (inactive)	–	112% (inactive)	104% (inactive)	93.3% (inactive)	101% (inactive)	85.3% (inactive)	118% (inactive)	92.5% (inactive)	–	–
CC1(C)N=C(N)N=C(N)N1c1ccc(Cl)cc1	41.4% (inactive)	85.9% (inactive)	69.7% (inactive)	67.4% (inactive)	99.9% (inactive)	–	–	53.6% (inactive)	48.4% (inactive)	–	–
c1ccc(CN2COc3c(ccc4c3OCN(Cc3ccccc3)C4)C2)cc1	11.1% (inactive)	-17.5% (active)	30.5% (inactive)	12.3% (inactive)	7.65% (active)	51.6% (inactive)	5.13% (active)	0.409% (active)	–	–	–
CCOc1ccc(/C=C/C(=O)c2ccccc2)cc1	95.7% (inactive)	84% (inactive)	97.6% (inactive)	108% (inactive)	–	88.8% (inactive)	55.9% (inactive)	77.6% (inactive)	107% (inactive)	–	–
CCCCCCCCCCC(C)Br (stereo unspecified)	103% (inactive)	91.9% (inactive)	107% (inactive)	102% (inactive)	98.6% (inactive)	108% (inactive)	95.3% (inactive)	95.3% (inactive)	–	–	–
CC(=O)OC(OC(C)=O)C1CCCO1 (stereo unspecified)	96.8% (inactive)	–	103% (inactive)	98.7% (inactive)	112% (inactive)	106% (inactive)	109% (inactive)	123% (inactive)	97.7% (inactive)	–	–
O=[N+]([O-])c1ccc(-c2ncc(-c3ccc(Br)cc3)o2)cc1	103% (inactive)	84.5% (inactive)	108% (inactive)	94.2% (inactive)	–	68.4% (inactive)	92.6% (inactive)	97.6% (inactive)	101% (inactive)	–	–
c1ccc(Cc2ccccc2)cc1	95.1% (inactive)	–	99% (inactive)	107% (inactive)	85.7% (inactive)	102% (inactive)	104% (inactive)	-26.2% (active)	102% (inactive)	–	–
CCN(CC)c1ccc2nc3ccc(=[N+](CC)CC)cc-3oc2c1	0.99% (active)	56% (inactive)	-26.1% (active)	8.56% (active)	34.9% (inactive)	74.4% (inactive)	11.2% (inactive)	-21.4% (active)	–	–	–
Cc1ccccc1C1N=C2Oc3ccccc3C=C2C(=O)N1 (stereo unspecified)	43.3% (inactive)	52% (inactive)	53.7% (inactive)	50.6% (inactive)	31.1% (inactive)	-11.6% (active)	38.4% (inactive)	44% (inactive)	–	–	–
CCc1nn(Cc2ccccc2)c2nc(C)c(CCc3ccccc3)c(Cl)c12	86.1% (inactive)	–	91.5% (inactive)	98.4% (inactive)	67.8% (inactive)	99.1% (inactive)	80.1% (inactive)	96% (inactive)	84.3% (inactive)	–	–
O=c1cc(-c2ccccc2)oc2c1ccc1ccccc12	84.2% (inactive)	58.9% (inactive)	108% (inactive)	77% (inactive)	90.8% (inactive)	–	89.4% (inactive)	75.6% (inactive)	80.1% (inactive)	–	–
COC1=CC(=O)c2nc(Cl)ccc2C1=O	-69.5% (active)	23.5% (inactive)	84.2% (inactive)	42.6% (inactive)	91.6% (inactive)	108% (inactive)	1.69% (active)	-27.4% (active)	–	–	–

Compound	growth (SN12C renal)	growth (UO-31 renal)	growth (TK-10 renal; 10 µM unless noted)	growth (ACHN renal)	growth (CAKI-1 renal)	growth (A498 renal)	growth (CCRF-CEM leukemia)	growth (MOLT-4 leukemia)	growth (EKVX NSCLC)	growth (TK-10 renal; 10 µM)	growth (TK-10 renal; 100 µM)
Nc1ccc(NC(=O)c2cccc(N)c2)cc1	99.5% (inactive)	–	123% (inactive)	97.8% (inactive)	56.4% (inactive)	90.6% (inactive)	88.8% (inactive)	–	86.6% (inactive)	–	–
O=C(O)CCC(NC(=O)OCc1ccccc1)C(=O)O (stereo unspecified)	100% (inactive)	94.9% (inactive)	93.1% (inactive)	111% (inactive)	101% (inactive)	106% (inactive)	101% (inactive)	105% (inactive)	–	–	–
COc1cc2c3cc1Oc1c(OC)c(OC)cc4c1C(Cc1ccc(O)c(c1)Oc1ccc(cc1)CC3N(C)CC2)N(C)CC4 (stereo unspecified)	16.9% (inactive)	2.84% (active)	–	18.9% (inactive)	–	–	2.18% (active)	-3.59% (active)	–	4.81% (active)	96% (inactive) and -100% (active)
CC(=O)OC(C(=O)O)c1ccccc1 (stereo unspecified)	101% (inactive)	126% (inactive)	117% (inactive)	106% (inactive)	104% (inactive)	–	86% (inactive)	95.5% (inactive)	111% (inactive)	–	–
CN(C)c1ccc2nc3ccc(=N)cc-3sc2c1	57.3% (inactive)	57.3% (inactive)	105% (inactive)	53% (inactive)	68.3% (inactive)	55.8% (inactive)	–	–	–	–	–
CCCCNC1(C#N)CCN(Cc2ccccc2)CC1	104% (inactive)	81.1% (inactive)	105% (inactive)	106% (inactive)	76.1% (inactive)	78.5% (inactive)	102% (inactive)	152% (inactive)	–	–	–
CCCCCCCCCCCCCCCCC1CC(=O)OC1=O (stereo unspecified)	101% (inactive)	93.5% (inactive)	107% (inactive)	110% (inactive)	97.9% (inactive)	–	96.5% (inactive)	118% (inactive)	96.9% (inactive)	–	–
CC1C(=O)c2ccccc2CC1C(=O)O (stereo unspecified)	112% (inactive)	100% (inactive)	–	98.5% (inactive)	83.2% (inactive)	142% (inactive)	99.1% (inactive)	97.3% (inactive)	113% (inactive)	–	–
O=C(Nc1cccc(NC(=O)Nc2cc(C(F)(F)F)ccc2Cl)c1)Nc1cc(C(F)(F)F)ccc1Cl	22% (inactive)	0.156% (active)	-13.8% (active)	9.11% (active)	-2.82% (active)	-3.96% (active)	5.91% (active)	2.16% (active)	–	–	–
CNC(=O)c1ccccc1CC1(O)c2ccccc2Oc2ccccc21	80.9% (inactive)	57.7% (inactive)	58.9% (inactive)	54.4% (inactive)	44.8% (inactive)	0.171% (active)	56.4% (inactive)	38.1% (inactive)	–	–	–
CNc1nc(NC)c2cn[nH]c2n1	100% (inactive)	78.6% (inactive)	–	108% (inactive)	88.6% (inactive)	112% (inactive)	5.44% (active)	101% (inactive)	99.2% (inactive)	–	–
C=CC(=O)OCCCCCCCC	103% (inactive)	88.4% (inactive)	140% (inactive)	101% (inactive)	97.6% (inactive)	89.8% (inactive)	83% (inactive)	89.9% (inactive)	–	–	–
CC(=O)c1ccc(N=C(C#N)C2=C(O)c3ccccc3C2=O)cc1	103% (inactive)	90.8% (inactive)	129% (inactive)	106% (inactive)	105% (inactive)	88.1% (inactive)	104% (inactive)	92.1% (inactive)	–	–	–
O=C(O)CCC(=O)OC(C1CO1)C(OC(=O)CCC(=O)O)C1CO1 (stereo unspecified)	109% (inactive)	85.3% (inactive)	93.2% (inactive)	101% (inactive)	106% (inactive)	80.5% (inactive)	101% (inactive)	99.8% (inactive)	–	–	–
CNS(=O)(=O)c1ccc(Cl)c(Cl)c1	92.7% (inactive)	109% (inactive)	89.4% (inactive)	99.5% (inactive)	–	104% (inactive)	104% (inactive)	84.9% (inactive)	99% (inactive)	–	–
CC(C(=O)O)(C1CCCCC1)C1(O)CCCCC1 (stereo unspecified)	100% (inactive)	84.9% (inactive)	91.1% (inactive)	107% (inactive)	96.7% (inactive)	–	–	94.3% (inactive)	–	–	–
O=C(O)/C=C/C(=O)NCc1ccccc1	108% (inactive)	90.9% (inactive)	–	97.9% (inactive)	102% (inactive)	109% (inactive)	–	101% (inactive)	–	–	–
O=[N+]([O-])c1ccccc1S(=O)c1ccccc1[N+](=O)[O-]	99.7% (inactive)	73.4% (inactive)	135% (inactive)	106% (inactive)	61.7% (inactive)	–	–	42% (inactive)	–	–	–
COc1ccc(/C(C#N)=C2C=C/C(=N/O)c3ccccc3\2)cc1	23.7% (inactive)	31.1% (inactive)	54.5% (inactive)	22.6% (inactive)	25.5% (inactive)	-8.12% (active)	–	19.2% (inactive)	–	–	–
